Cycloheximide cs – affects cycloheximide protein synthesis inhibition readout, counter-screen; max response, %; cell reporter, cycloheximide protein synthesis inhibition counterscreen; 300,000 compounds, 12% hits; in the data active means max response mostly above about 13%, no sharp cut-off; inactive means mostly below about 14%; further: read at 38.3 µM for the half of the compounds with a filed dose; 0% is about no effect
Pf growth 96h – inhibits malaria parasite growth, 96 h; P. falciparum luciferase reporter growth, 96 h; 320,000 compounds, 6.9% hits; Potency, µM (series often up to 28.7 µM), for inactives: top-dose activity change, negative = inhibition, actives largely listed as inhibitors; further: potency means the concentration at half of the fitted maximal effect; on the % scale 0 is the no-effect control and ±100 the full control effect
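Parasite growth measured via integrated firefly luciferase reporter in P. falciparum. Infected erythrocytes at 2% hematocrit, 0.05% parasitemia final were treated 96 hours at 37 C under 5% CO2, and luminescence was read.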
Shiga toxin inh – blocks Shiga toxin action in Vero cells. 290,000 compounds, 9.2% hits. Vero cells, Shiga toxin protein synthesis inhibition reporter. inhibition, % at 38.7 µM; in the data active means inhibition mostly above about 28%, no sharp cut-off; inactive means mostly below about 43%; further: 0% is about no effect
Pf growth 48h – inhibits P. falciparum growth in the first generation, 48 h; Potency, µM (highest dose often 28.7 µM), inactives show top-dose activity change, negative = inhibition, actives largely listed as inhibitors; P. falciparum luciferase growth in erythrocytes, 48 h; 310,000 compounds, 5.9% hits; further: potency means the concentration at half of the fitted maximal effect; on the % scale 0 is the no-effect control and ±100 the full control effect
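Luciferase-expressing P. falciparum in infected erythrocytes (2% hematocrit, 0.1% parasitemia final) in RPMI 1640/0.5% Albumax were exposed to compound for 48 hours at 37 C, 5% CO2; growth read as luminescence.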
Numbers without * were called inactive; ? = inconclusive; . = not tested or not shown; [ ] = remark or other dose. Compounds with a hit are over-represented: about 21% of the library has one in this group of screens. Unless noted, the call rests on the fitted dose curve; in most records, active means well fitted inhibition curve with a large enough effect; inconclusive means small, poorly fitted or top-dose-only effect, or another doubt; inactive means no such curve, though single readings can be large or run the other way.

SMILES | Cycloheximide cs | Pf growth 96h | Shiga toxin inh | Pf growth 48h
COC(=O)C(C)Oc1ccc(Cc2ncc(C(F)(F)F)cc2Cl)cc1 (stereo not drawn) | -1.1 | -1.6% | -6.5 | 3.8%
CCN(Cc1ccc(C#CCCO)cc1)CC1CCCN(CCc2cccc(OC)c2)C1 (stereo not drawn) | 0.9 | 2.08µM* | 1.1 | ?
COC(=O)c1ccccc1NC(=O)Nc1ncccc1C | -3.3 | 20.1% | -14.1 | 15.0%
COCc1cccc(C(=O)NC(c2ccccc2)c2ccccc2)c1 | -0.8 | ? | -5.0 | -21.4%
OCCNC(=S)NCCc1ccccc1 | 6.3 | 86.2% | 18.6 | 15.9%
O=C(N/N=C/c1ccc(N2CCOCC2)cc1)c1ccccn1 | 26.9* | 126.1% | 51.4* | 121.2%
O=C(NCc1ccccc1)c1cccc(S(=O)(=O)NCc2ccccc2)c1 | -1.9 | ? | -6.0 | 11.9%
O=C(Nc1cccc(F)c1)N1CCN(C(=O)c2ccco2)CC1 | 1.5 | -24.0% | -9.1 | -0.2%
CC(=O)Nc1ccc(NC(=O)CC2SC(=O)N(CC(=O)c3ccccc3)C2=O)cc1 (stereo not drawn) | 2.3 | 10.4µM* | 4.2 | 6.4%
O=C(Cc1ccc(Cl)cc1)NCCS(=O)c1ccc(Cl)cc1 (stereo not drawn) | -5.1 | 1.17µM* | -16.1 | 7.9%
O=c1c(Cc2c(F)cccc2Cl)c(O)ccn1C1CC1 | 0.6 | 10.0% | 11.9 | -31.8%[5.75 µM]
Cc1ccc(N(CC(=O)NC2CCCCC2)S(=O)(=O)c2c(C)noc2C)cc1 | 2.5 | 43.3% | -7.3 | -10.3%
NC(=O)CC(NC(=O)c1ccc(Cl)cc1)C(=O)NCCc1ccc(S(N)(=O)=O)cc1 (stereo not drawn) | -1.7 | 24.2% | -8.5 | 8.3%
CCC1(CC)C(=O)C2=C3C1[C@H](C(=O)OC)C=C(C(=O)OC)C[C@H]3n1c(=O)n(-c3ccccc3)c(=O)n1[C@H]2C (stereo partly drawn) | -3.8 | . | -3.7 | .
CCCn1nnc(NC(=O)c2ccc(Cl)cc2Cl)n1 | 45.0* | ? | 112.9* | 188.8%
O=[N+]([O-])c1ccccc1S(=O)(=O)Nc1ccc(-c2ccc3nncn3n2)cc1 | . | -26.2% | . | 6.1%
CN(C(=O)CO/N=C/c1ccc(OC(F)F)cc1)C1CCS(=O)(=O)C1 (stereo not drawn) | 1.9 | 28.5% | 3.5 | 12.3%
CN(C)C(C)(C)C#CCC(c1ccccc1)c1ccccc1 | -0.6 | ? | -7.2 | 9.28µM*
COc1ccc([C@H]2CC(=O)C=C(c3ccc(F)cc3OCc3ccccc3)C2)cc1OC | . | ? | . | 9.28µM*
CCCc1nnc(SCC(=O)Nc2cccc(C(F)(F)F)c2)o1 | -6.1 | 13.1% | 3.0 | 27.8%
Cc1cccn2c(=O)c3cc(C(=O)NCCN4CCOCC4)n(C)c3nc12 | 37.4* | ? | 58.9* | 67.4%
CCn1c(SCc2nc3ccccc3[nH]2)nnc1-c1cnccn1 | 23.0* | ? | 55.2* | 37.9%
Cn1ccc(C(=O)Nc2cccnc2Cl)n1 | 9.9 | 57.6% | 22.8 | 2.6%
O=C(c1ccc(Cl)cc1)N1CCn2c1nc1ccccc12 | -3.7 | 16.2% | 3.8 | -15.2%[5.75 µM]
CCCCCCn1nc(C(=O)N(CCOC)c2c(N)n(CCCC)c(=O)[nH]c2=O)c2ccccc2c1=O | . | -61.7% | . | -87.4%
SMILES | Cycloheximide cs | Pf growth 96h | Shiga toxin inh | Pf growth 48h
Cc1ccc(-n2ncc3c2CCCC3NC(=O)CCCN2CCCCC2=O)cc1C (stereo not drawn) | 14.2 | 13.1µM* | 5.5 | -6.3%
O=c1cc(O)c2c(=O)n(Cc3ccccc3)c3ccccc3c2o1 | 1.0 | ? | -20.0 | 8.28µM*
COCCn1nnnc1CN1CCC(NC(=O)c2ccc(Br)cc2)CC1 | 1.8 | -57.7% | 2.0 | ?
CN(C)CCNC(=O)COc1cccc(Cl)c1 | -2.8 | ? | -7.1 | 30.0%
COC(=O)c1cc2c(=O)c3ccccc3oc2nc1/C=C/N(C)C | 18.8* | 61.2% | 56.7 | 17.3%
CC(=O)Nc1ccc(CN2CCC(CO)(CCOc3ccccc3)CC2)cc1 | -0.7 | ? | -2.8 | 23.7%
O=C(COC(=O)/C=C/c1ccc(F)cc1)NC1CCS(=O)(=O)C1 (stereo not drawn) | . | 7.2% | . | ?
Cc1ccc(CNC(=O)C2CCN(S(=O)(=O)c3ccc4c(c3)CC(C)N4C(=O)C3CCC3)CC2)o1 (stereo not drawn) | 1.1 | ? | -8.0 | ?
CCOc1ccc2[nH]cc(S(=O)(=O)c3ccc(C)cc3)c(=O)c2c1 | 9.1 | -7.6% | -8.2 | ?
COC(=O)c1ccc2c(=O)[nH]c(COC(=O)CCC(=O)c3ccc(Cl)cc3)nc2c1 | . | 8.7% | . | 3.0%
S=c1[nH]nc(-c2ccccc2)n1Cc1ccccc1 | -0.7 | 0.415µM* | -16.4 | 15.9%
O=c1oc2ccccc2cc1-c1csc(Cc2nc(-c3ccc(Cl)cc3)cs2)n1 | -1.0 | -5.0% | -8.0 | 18.2%
COc1ccc(C(=O)Nc2ccc(Br)cc2F)cc1S(=O)(=O)N1CCCC1 | . | 10.4µM* | . | ?
CC(=O)c1cccc(NS(=O)(=O)c2ccc(N/C=C\C(=O)c3ccc(F)cc3)cc2)c1 | 36.7* | ? | 122.3* | ?
Cc1cc(C)c(NC(=O)NC(=O)c2ccc(F)cc2)c(C)n1 | 28.4* | . | 34.4* | 63.5%
Cc1cccc(NC(=O)Nc2ccc(C)c(C)c2)n1 | 24.3* | . | 54.1* | 178.6%
O=C(NCc1ccc(Cl)cc1)c1ccc(COCC(F)(F)F)o1 | -1.9 | . | 11.6 | -12.6%
CCN(CC(=O)Nc1c(C(=O)OC)[nH]c2ccccc12)c1ccc2c(c1)OCO2 | 3.7 | ? | 7.7 | 10.4µM*
Cc1ccc(-c2nn(-c3ccccc3)c3[nH]c(=O)c(CNCCN(C)C)cc23)cc1 | -1.2 | -9.6% | 7.0 | 4.65µM*
CCC(C(=O)Nc1ccc(C)cc1)c1ccccc1 (stereo not drawn) | -3.2 | 37.4% | -6.6 | -2.4%[5.75 µM]
COc1cc(-c2nc3cnccn3c2NC(C)(C)CC(C)(C)C)ccc1O | -1.5 | ? | . | ?
CCOC(=O)c1csc(N)n1 | 33.9* | -24.7% | 80.3* | 125.8%
CN1CCC(N(C)c2nc(-c3ccc([N+](=O)[O-])cc3)nc3ccccc23)CC1 | -4.3 | 1.47µM* | -12.1 | ?
O=C(NCCc1ccc(Cl)cc1)C1CC(=O)N(CCc2ccccc2)C1 (stereo not drawn) | 18.4 | 4.15µM* | -2.9 | 18.2%
O=C(NN=C1C2CC3CC1CC(Cl)(C3)C2)c1cccs1 | 44.7* | 17.5% | 35.1 | 194.5%
SMILES | Cycloheximide cs | Pf growth 96h | Shiga toxin inh | Pf growth 48h
CN1CCC(N(C)C(=O)c2ccc(Cl)c(S(=O)(=O)N3CCCCC3)c2)CC1 | . | ? | . | -17.6%
CC(C)c1ccc(/C=C/C(=O)NC(=S)NN2CCOCC2)cc1 | 17.4* | 11.7µM* | 15.0 | 9.7%
CN(C)c1ccc(NC(=O)c2sc(SCC(=O)Nc3ccc(Br)cc3)nc2N)cc1 | -2.7 | 128.0% | 23.8 | 37.1%
CNC(=O)c1cc(C)c(-c2ccccc2)s1 | 45.7* | . | 34.6 | ?
O=C(Nc1ccc(F)cc1)C1COc2ccccc2O1 (stereo not drawn) | 19.7* | 96.1% | 38.6 | 64.8%
CCc1cc2c(SCC#N)ncnc2s1 | -2.9 | 28.8%[1.15 µM] | -2.7 | 13.1%

Compound activity: PubChem BioAssay, National Center for Advancing Translational Sciences (NCATS)
